For 47 sequences, binding signal results are on record in publication PMC7819943, “Rice protein-binding microarrays: a tool to detect cis-acting elements near promoter regions in rice”.

The full ranking holds about 35,000 sequences; the median of “fluorescence intensity (a.u.)” is about 10,000, and the highest 2% start at about 52,000. The list comes from a sample in which the highest values are over-represented; it also holds similar and randomly drawn sequences.

This test addresses T1, OsWOX13 (Oryza sativa, UniProt Q5QMM3 1-267).
T1 sequence: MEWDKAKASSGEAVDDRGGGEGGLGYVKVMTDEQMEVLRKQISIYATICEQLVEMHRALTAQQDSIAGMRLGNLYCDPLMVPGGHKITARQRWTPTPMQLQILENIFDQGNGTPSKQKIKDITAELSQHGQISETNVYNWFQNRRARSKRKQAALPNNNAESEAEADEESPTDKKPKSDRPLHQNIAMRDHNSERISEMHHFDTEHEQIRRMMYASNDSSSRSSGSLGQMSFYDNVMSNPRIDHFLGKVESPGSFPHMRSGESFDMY
Nature of the test: protein-binding microarray (RPBM); PBS, 2% BSA, 51.3 ng/ul salmon testes DNA, 50 uM zinc acetate, 200 nM TF, 25 C, 1 h; high values mean tight binding. Particulars: protein: recombinant; tags: N-terminal polyhistidine and DsRed monomer fusion (pET32a); label: CyDye5-dUTP incorporated in the synthesized complementary strand; 3' TTTTT single-stranded linker to array surface; dsDNA, one strand shown. In outline:
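In PBS with 2% BSA, salmon testes DNA and 50 µM zinc acetate, 200 nM protein was incubated on a custom Agilent array at 25 °C for 1 h and then washed off. The array had been made double-stranded by primer extension with Cy5-dUTP and blocked with 2% BSA. The proteins were transcription factors fused N-terminally to polyhistidine and DsRed, expressed in E. coli BL21-CodonPlus and purified on Ni–NTA. The binding signal is per-feature fluorescence intensity (arbitrary units) from an Axon 4000B scanner.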
Turning to “AATAAGGGACTTAATTAGTCTAGGTTAAACTGGATGTTGCCGGAGTCACCTAGTGCAG”, the binding signal is 4640 fluorescence intensity (a.u.).

As for “ATATAAATCAAATTTACAACTTTGCTGTAGCTATAATTTGCGGAGTCACCTAGTGCAG”, the binding signal is 7160 fluorescence intensity (a.u.).

As for “CTAAACACGTTGATGGGCCTGAATGGAGGAAGCCCATCGACGGAGTCACCTAGTGCAG”, the binding signal is 3790 fluorescence intensity (a.u.).

“AATTAATAAAATAAATCTATTACAGTTAACTAAAGGTATTCGGAGTCACCTAGTGCAG”: the binding signal is 5780 fluorescence intensity (a.u.).

For the sequence “GTCCAGGCTTAATTCAATCATTATATGTACATATCTTTGTCGGAGTCACCTAGTGCAG”, the binding signal is 6860 fluorescence intensity (a.u.).

In the case of “TAAATTTAAACGGTAAATTAAGGAGAGGGAGGTCATTCTTCGGAGTCACCTAGTGCAG”, the binding signal was 6560 fluorescence intensity (a.u.).

For the sequence “TGATCTGATTGAACAGTCAATCACAGATTCACAGTAGGACCGGAGTCACCTAGTGCAG”, the binding signal was 62500 fluorescence intensity (a.u.).

With “CTACAATTTATCATAAACTTGATAAAATATAAACAAATTCCGGAGTCACCTAGTGCAG”, the binding signal is 4240 fluorescence intensity (a.u.).

“GATAACTGGATTCATCTGTCTCCTCAACGTGTGGTCTGTACGGAGTCACCTAGTGCAG”: the binding signal was 19900 fluorescence intensity (a.u.).

For “TGGTATTTAATTATTTGTTAGAGTCATCATTGGTCTATAACGGAGTCACCTAGTGCAG”, the binding signal is 8940 fluorescence intensity (a.u.).

Consider “TGAAAATTTTGTCGGAAATTTATCAGTGTATCAACTGTCTCGGAGTCACCTAGTGCAG”, for which the binding signal was 6470 fluorescence intensity (a.u.).

Turning to “TTTAGTAATTGGTAGAGCTCAAATTTCTAAATTTAACTTCCGGAGTCACCTAGTGCAG”, the binding signal is 6730 fluorescence intensity (a.u.).

In the case of “TTGTAATTACATAAATTATACGAATTGTAAAGATTTGGCACGGAGTCACCTAGTGCAG”, the binding signal is 54600 fluorescence intensity (a.u.).

Take “TAAACTGATATAAGTGCCTAAATTTGGATTGAGGGTGGTGCGGAGTCACCTAGTGCAG”: the binding signal is 8300 fluorescence intensity (a.u.).

For the sequence “AAAAGAAGTTAATTATAATTAATTGTGATAAGAGGATAGACGGAGTCACCTAGTGCAG”, the binding signal is 29400 fluorescence intensity (a.u.).

As to “ATGTTGATTGGAGTCTGATAACTTGTCACTGGATGACATGCGGAGTCACCTAGTGCAG”, the binding signal was 61700 fluorescence intensity (a.u.).

Regarding “CCTTAATTGTGGGGCTGACTGCTATTTTCTATATCATGTGCGGAGTCACCTAGTGCAG”, the binding signal was 56000 fluorescence intensity (a.u.).

As for “TTCTGTCAATTAGGTGGGTGACATGTGGATCCCACGATATCGGAGTCACCTAGTGCAG”, the binding signal was 13200 fluorescence intensity (a.u.).

For the sequence “TTAAAATTAAACTTTTGCAGTCTTTCTAATTTGCCTCCTCCGGAGTCACCTAGTGCAG”, the binding signal was 5220 fluorescence intensity (a.u.).

In the case of “CCTGATTGGTTGTATTGCTTGAAGTAGACTATTGAGATTGCGGAGTCACCTAGTGCAG”, the binding signal was 60200 fluorescence intensity (a.u.).

As for “GAATCTATTGAGCCTAATTAATCCATGATTAGCCTATGTGCGGAGTCACCTAGTGCAG”, the binding signal was 7730 fluorescence intensity (a.u.).

Take “GTAATTGATTTTCTGGCGCGATTAAGAGCTTGGTATATAGCGGAGTCACCTAGTGCAG”: the binding signal was 59200 fluorescence intensity (a.u.).

In the case of “TTGCTATTTGTTGGTTTGATTTATTGCTACTGCAACAGATCGGAGTCACCTAGTGCAG”, the binding signal was 3880 fluorescence intensity (a.u.).

For the sequence “CAAAATATACTAATTTCTTCAAGCAAAGGTCCAGCCCATCCGGAGTCACCTAGTGCAG”, the binding signal was 3240 fluorescence intensity (a.u.).

As for “TGTTGATTGTTGTGTTTAATTGGAGATTGACTATTGAATCCGGAGTCACCTAGTGCAG”, the binding signal was 60200 fluorescence intensity (a.u.).

Take “AGCCAATCAGAATCCAAATAAAACATTCTTGCAGCAGGCGCGGAGTCACCTAGTGCAG”: the binding signal is 15900 fluorescence intensity (a.u.).

For “GTTGAGATTAATTGTTCTATACTACTTTCTCTATCTAAAACGGAGTCACCTAGTGCAG”, the binding signal was 7990 fluorescence intensity (a.u.).

Take “TCAAACAAACCAATCAATCAATCAATCAGGGGATTCTTACCGGAGTCACCTAGTGCAG”: the binding signal was 42300 fluorescence intensity (a.u.).

As for “ATGATTTGCATGATTGCTTGCTTGCTTGCTGCTATGGCCACGGAGTCACCTAGTGCAG”, the binding signal is 62700 fluorescence intensity (a.u.).

Regarding “ATAGATGAAGAATAAATATGATTGGTAGAGAAGAGAGATGCGGAGTCACCTAGTGCAG”, the binding signal was 25600 fluorescence intensity (a.u.).

Turning to “AAGATAAAATGTATGATTGTATGCCTAATTTGAATAGTGGCGGAGTCACCTAGTGCAG”, the binding signal was 15900 fluorescence intensity (a.u.).

As for “TAAATTATTTTCTATTTATAAATATGTCGTTTGCCTTATTCGGAGTCACCTAGTGCAG”, the binding signal is 4180 fluorescence intensity (a.u.).

Regarding “GAATTAAATGATGTGTGAATAATGGATGGCTAGGATGCAACGGAGTCACCTAGTGCAG”, the binding signal is 9780 fluorescence intensity (a.u.).

For the sequence “CCTTAATTAATTAATTAATTACGTGCTATTTATTTCTTGGCGGAGTCACCTAGTGCAG”, the binding signal is 55300 fluorescence intensity (a.u.).

As to “AAGGAGAATTTTCTTGATTGAAATTATACATCATATTCATCGGAGTCACCTAGTGCAG”, the binding signal is 29500 fluorescence intensity (a.u.).

For the sequence “GCCGGTGATTGGCGTGGCGTGGCGTGGCGTGGCGCGGTGTCGGAGTCACCTAGTGCAG”, the binding signal was 52600 fluorescence intensity (a.u.).

As for “GACGCCGTCAGCAATGATTGCCTTGCTAGCAGCTGCTTGACGGAGTCACCTAGTGCAG”, the binding signal is 4390 fluorescence intensity (a.u.).

Take “TTCATATAATTTATAAGGGACATAATGTAATCACCCTATACGGAGTCACCTAGTGCAG”: the binding signal is 10300 fluorescence intensity (a.u.).

For the sequence “TCATAACTAATATTTAAATGGTATTTGAACATCCCATGGACGGAGTCACCTAGTGCAG”, the binding signal was 9720 fluorescence intensity (a.u.).

As for “AAGTTTGATTGAAATTGGAACGATGTGACGGAAAAGTTGACGGAGTCACCTAGTGCAG”, the binding signal was 35100 fluorescence intensity (a.u.).

On to “ACACCAATTGAACATTTGGATGTAAACATTAGGGATGCTGCGGAGTCACCTAGTGCAG”, for which the binding signal is 3400 fluorescence intensity (a.u.).

“GTTATGATTAATTGCGCCATTAGGATATTAATTAATCTGGCGGAGTCACCTAGTGCAG”: the binding signal is 54500 fluorescence intensity (a.u.).

Regarding “AGTTTCCTAATCTATTATATGATAGTACTCGGTCGGAGCTCGGAGTCACCTAGTGCAG”, the binding signal was 3210 fluorescence intensity (a.u.).

As for “GTAGCAAATTTACAAATTTGCAGGGCTAGCTGTTGCGGTGCGGAGTCACCTAGTGCAG”, the binding signal is 11100 fluorescence intensity (a.u.).

For the sequence “CAGACTGACAAGTGACAAGCAGAGGGCATCTCAGTACGCGCGGAGTCACCTAGTGCAG”, the binding signal was 3390 fluorescence intensity (a.u.).

Consider “ATCCATGTAAATTAACTCATCCAATGTGACAGCACGACGCCGGAGTCACCTAGTGCAG”, for which the binding signal was 8800 fluorescence intensity (a.u.).

For “TCCTGATTGTTCACAATTGTGCTAGTTCAAACAAGGCAAACGGAGTCACCTAGTGCAG”, the binding signal is 24800 fluorescence intensity (a.u.).
